# Test results: PubChem BioAssay AID1970 (National Center for Advancing Translational Sciences (NCATS), 2009)
# Inconclusive results are not listed. Active and inactive are the calls of the source. Calls come from the whole dose curve; as a rule, active = well fitted inhibition curve with a large enough effect; inconclusive = small, poorly fitted or top-dose-only effect; inactive = flat fitted curve, though single readings scatter.
# Target: Dual specificity protein kinase CLK4 (Homo sapiens) (UniProt Q9HAZ1)
# Assay: Confirmation Assay for Inhibitors of CDC-like Kinase 4 (Kinase-Glo Assay)
# Settings: recombinant Clk4, Kinase-Glo ATP depletion luminescence; series mostly up to 47.7 µM
# Description: NIH Molecular Libraries Probe Production Centers Network [MLPCN] NIH Chemical Genomics Center [NCGC] MLPCN Grant: 1R03MH084827-01 Assay Submitter (PI): Tom Misteli NCGC Assay Overview: Clk4 (Invitrogen, cat# PV3839) was assayed using ATP and the RS repeat peptide (AnaSpec cat # 61722) as substrates. Following the Clk4 reaction, the remaining ATP levels were detected using Promega Kinase-Glo technology wherein the remaining ATP from the kinase reaction is detected using Ultra-Glo luciferase and D-luciferin which generates a bioluminescence signal from the ATP.
# NCGC Assay Protocol Summary: Two uL/well of substrate-buffer solution (100 uM RS peptide, 1 uM ATP, 25 mM Tris pH7.5, 10 mM MgCl2, 0.5 mM EGTA, 2.5 mM DTT, 0.01% Triton X-100 final concentration) was dispensed into 1536-well, assay plates (Greiner, solid white medium-binding plates) with Aurora Discovery BioRAPTR Flying Reagent Dispenser (FRD; Beckton-Dickenson). Using a Kalypsys pin tool equipped with a 1536-pin tool, 23 nL of compound solution was transferred to the assay plate. One uL/ well Clk4-buffer solution (25 nM Clk4, 25 mM Tris pH 7.5, 10 mM MgCl2, 0.5 mM EGTA, 2.5 mM DTT, 0.01% Triton X-100, final concentrations) was then added using the FRD yielding a total kinase reaction volume of 3 uL/ well. After 4.5 hours of room temperature incubation, 3 uL Kinase-Glo reagent was added for a final assay volume of 6 uL/ well. Luminescence was detected with the ViewLux plate reader (Perkin Elmer, Waltham, MA) after 5 min incubation using a 5 second exposure time and 2x binning.
# Dual specificity protein kinase CLK4 (Homo sapiens), sequence (Q9HAZ1 whole entry, looked up): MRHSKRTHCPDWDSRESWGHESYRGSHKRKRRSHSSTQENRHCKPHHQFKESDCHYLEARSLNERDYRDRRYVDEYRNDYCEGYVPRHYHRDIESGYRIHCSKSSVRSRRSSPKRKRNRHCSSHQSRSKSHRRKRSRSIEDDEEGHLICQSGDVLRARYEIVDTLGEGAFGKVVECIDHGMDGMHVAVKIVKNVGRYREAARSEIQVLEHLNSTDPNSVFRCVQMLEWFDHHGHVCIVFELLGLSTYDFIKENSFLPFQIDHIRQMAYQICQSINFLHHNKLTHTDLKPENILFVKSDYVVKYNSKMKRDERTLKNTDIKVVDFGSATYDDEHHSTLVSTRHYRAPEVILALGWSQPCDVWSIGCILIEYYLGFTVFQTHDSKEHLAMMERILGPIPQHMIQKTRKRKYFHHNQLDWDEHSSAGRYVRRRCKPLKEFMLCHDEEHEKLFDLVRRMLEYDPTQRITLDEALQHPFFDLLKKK
row,Compound,Potency
1,Cc1nc(C)c(-c2ccc3ncnc(NCc4ncc[nH]4)c3c2)s1,1840 nM (active)
2,Cc1cccc(CNc2ncnc3ccc(-c4ccc5c(ccn5C)c4)cc23)c1,39800 nM (active)
3,CCCN(Cc1cccs1)c1ncnc2ccc(-c3ccc4c(c3)OCO4)cc12,116 nM (active)
4,Cc1ccc(CNc2ncnc3ccc(-c4ccoc4)cc23)o1,519 nM (active)
5,Cc1ccc(CNc2ncnc3ccc(-c4ccoc4C)cc23)o1,368 nM (active)
6,CCn1cnc(CCN(C)c2ncnc3ccc(-c4ccc5c(c4)OCO5)cc23)c1,1300 nM (active)
7,Cc1occc1CNc1ncnc2ccc(-c3ccc4c(c3)OCO4)cc12,47.5 nM (active)
8,Cc1nc(CNc2ncnc3ccc(-c4ccoc4C)cc23)cs1,823 nM (active)
9,CCOC(=O)c1ccc(-c2ccc3ncnc(NCc4ncc[nH]4)c3c2)o1,582 nM (active)
10,NCCNc1ncnc2ccc(-c3ccc4c(c3)OCO4)cc12,73.3 nM (active)
11,COc1cccc(-c2ccc3ncnc(NCc4ccc5c(c4)OCO5)c3c2)c1,1410 nM (active)
12,CN(Cc1ccco1)c1ncnc2ccc(-c3ccoc3)cc12,316 nM (active)
13,CCOC(=O)c1ccoc1-c1ccc2ncnc(NCc3ncc[nH]3)c2c1,10400 nM (active)
14,c1nc(N2CCC(N3CCCC3)CC2)c2cc(-c3ccc4c(c3)OCO4)ccc2n1,4630 nM (active)
15,c1nc(NCc2ccoc2)c2cc(-c3ccc4c(c3)OCO4)ccc2n1,37.7 nM (active)
16,CCOC(=O)c1ccoc1-c1ccc2ncnc(NCCc3cnc[nH]3)c2c1,23200 nM (active)
17,CN(Cc1nccs1)c1ncnc2ccc(-c3ccc4c(c3)OCO4)cc12,37.7 nM (active)
18,COc1cccc(-c2ccc3ncnc(NCc4cc(C)cs4)c3c2)c1,794 nM (active)
19,CCN(CCc1cn(C)cn1)c1ncnc2ccc(-c3ccc4c(c3)OCO4)cc12,519 nM (active)
20,Cc1cccc(CNc2ncnc3ccc(-c4ccccc4Cl)cc23)c1,12600 nM (active)

row,Compound,Potency
1,Cc1csc(CNc2ncnc3ccc(-c4ccc5c(c4)OCO5)cc23)c1,141 nM (active)
2,CCOC(=O)c1ccc(-c2ccc3ncnc(NCc4cccs4)c3c2)o1,116 nM (active)
3,Cc1nc(CSc2ncnc3ccc(-c4ccc5c(c4)OCO5)cc23)cs1,184 nM (active)
4,c1nc(OCc2cnc[nH]2)c2cc(-c3ccc4c(c3)OCO4)ccc2n1,6540 nM (active)
5,CCOC(=O)c1ccoc1-c1ccc2ncnc(NCc3ccc(C)o3)c2c1,5820 nM (active)
6,Fc1cccc(CNc2ncnc3ccc(-c4ccoc4)cc23)c1,3160 nM (active)
7,Cc1ccc(CNc2ncnc3ccc(-c4ccc5c(c4)OCO5)cc23)s1,189 nM (active)
8,Clc1cccc(-c2ccc3ncnc(NCc4cccs4)c3c2)c1,7940 nM (active)
9,Cc1cccc(CNc2ncnc3ccc(-c4cccnc4)cc23)c1,3550 nM (active)
10,Cn1cncc1CNc1ncnc2ccc(-c3ccc4c(c3)OCO4)cc12,75.2 nM (active)
11,c1csc(CNc2ncnc3ccc(-c4ccc5c(c4)OCO5)cc23)c1,45.8 nM (active)
12,CCN(Cc1cccs1)c1ncnc2ccc(-c3ccc4c(c3)OCO4)cc12,51.9 nM (active)
13,c1cncc(CNc2ncnc3ccc(-c4ccoc4)cc23)c1,631 nM (active)
14,Cc1cccc(-c2ccc3ncnc(NCc4cccc(F)c4)c3c2)c1,4470 nM (active)
15,CCOC(=O)c1ccc(-c2ccc3ncnc(NCc4csc(C)n4)c3c2)o1,654 nM (active)
16,O=C(O)c1ccc(-c2ccc3ncnc(NCCc4cnc[nH]4)c3c2)o1,923 nM (active)
17,c1csc(CCNc2ncnc3ccc(-c4ccc5c(c4)OCO5)cc23)c1,46.3 nM (active)
18,Fc1c(-c2ccc3ncnc(NCc4cccs4)c3c2)ccc2c1OCO2,65.4 nM (active)
19,Clc1ccccc1-c1ccc2ncnc(NCc3cccnc3)c2c1,10000 nM (active)
20,CCN(Cc1sccc1C)c1ncnc2ccc(-c3ccc4c(c3)OCO4)cc12,146 nM (active)
